Assay outcomes deposited in PubChem BioAssay by National Center for Advancing Translational Sciences (NCATS).
Tau fibril FP: tau fibrillization inhibition (FP); hit rate 0.39% among 280,000; P10636; Potency, µM (titrated, usually from 57.7 µM), inactives show top-dose activity, negative = inhibition, actives largely listed as inhibitors; K18 P301L tau heparin fibrillization, Alexa594 FP, 6 h; note: potency is the fitted concentration of half-maximal effect; nearly all actives have a fitted effect of over 55% in size
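Heparin (20 uM) drove fibril formation of recombinant tau K18 P301L, 15 uM unlabeled with 0.24 uM Alexa 594 label, for 6 hr at 37 C in 100 mM sodium acetate pH 7. Fluorescence polarization (555/632 nm) read 1 hr after 30 uM ThT.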
USP1 inh: blocks the human USP1/UAF1 deubiquitinase complex. Potency, µM (top dose mostly 57.1 µM), for the others: at the highest dose activity change, negative = inhibition, most hits filed as inhibitors. O94782. recombinant USP1/UAF1, Ub-Rhodamine cleavage fluorescence. hit rate 0.23% among 390,000; note: potency is the fitted concentration of half-maximal effect; nearly all actives have a fitted effect of over 60% in size
Target sequence (O94782 whole entry, looked up): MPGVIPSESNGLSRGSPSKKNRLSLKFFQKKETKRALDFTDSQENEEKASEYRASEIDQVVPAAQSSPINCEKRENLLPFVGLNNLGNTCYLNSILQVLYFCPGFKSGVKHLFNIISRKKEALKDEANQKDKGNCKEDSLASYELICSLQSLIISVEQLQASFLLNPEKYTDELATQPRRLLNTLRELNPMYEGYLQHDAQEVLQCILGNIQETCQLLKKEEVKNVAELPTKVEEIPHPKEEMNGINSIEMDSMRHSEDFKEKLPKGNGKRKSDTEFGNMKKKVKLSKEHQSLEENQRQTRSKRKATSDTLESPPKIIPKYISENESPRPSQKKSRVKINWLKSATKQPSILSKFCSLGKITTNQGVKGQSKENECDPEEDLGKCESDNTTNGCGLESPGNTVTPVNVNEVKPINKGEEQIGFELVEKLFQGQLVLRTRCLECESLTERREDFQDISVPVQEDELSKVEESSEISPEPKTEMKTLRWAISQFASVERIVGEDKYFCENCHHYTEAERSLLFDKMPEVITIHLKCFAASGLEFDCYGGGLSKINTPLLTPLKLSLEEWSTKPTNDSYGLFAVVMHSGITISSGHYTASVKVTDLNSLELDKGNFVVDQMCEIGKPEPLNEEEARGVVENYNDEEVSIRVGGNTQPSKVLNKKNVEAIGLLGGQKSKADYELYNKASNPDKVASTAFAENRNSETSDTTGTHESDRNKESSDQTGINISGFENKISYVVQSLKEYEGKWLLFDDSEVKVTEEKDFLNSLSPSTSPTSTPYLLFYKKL
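Step one: compound is pinned into 1nM USP1/UAF1 in HEPES pH 7.8 buffer with TCEP. Step two: 15 min room-temperature incubation. Step three: Ub-Rho (150nM final) starts cleavage, tracked by fluorescence over six one-minute reads.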
Tau fluor cs: counter-screen for tau fibril formation inhibitors. tau K18 P301L Alexa594 fluorescence, heparin fibrillization. Potency, µM (top dose mostly 57.7 µM), for the others: at the highest dose activity change, negative = decrease. hit rate 0.93% among 280,000. AID 1463; note: potency is the fitted concentration of half-maximal effect; nearly all actives have a fitted effect of over 55% in size
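Human tau K18 P301L (15 uM unlabeled, 0.24 uM Alexa 594-labeled) in 100 mM sodium acetate pH 7 with 20 uM heparin, 6 hr at 37 C. ThT 30 uM added, 1 hr ambient; Alexa 594 FP and total fluorescence read at 555/632 nm.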
Coupling enz: counter-screen for Giardia aldolase inhibitors: coupling enzyme system; hit rate 0.67% among 290,000; activity change, negative = inhibition, % at 58.2 µM, hits read low; coupling enzyme system counterscreen, AmpLite Red fluorescence; in the data active = activity change below about -30%
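Final compound at 57.5 uM, incubated 10 min at RT with coupling enzyme reagent (glyceraldehyde-3-phosphate), then 20 min with substrate and AmpLite Red detection. Fluorescence read at 525/598 nm; tests interference with the coupling assay, not aldolase inhibition.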
Tau fibril ThT: inhibitors of human tau fibril formation, thioflavin T binding; P10636; recombinant tau K18 P301L (four-repeat tau fragment), heparin-induced fibrillization, ThT fluorescence; Potency, µM (doses to about 57.4 µM), for the others: at the top dose activity, negative = inhibition, usual class: inhibitors; hit rate 2.1% among 270,000; AID 1460; note: potency is the fitted concentration of half-maximal effect; nearly all actives have a fitted effect of over 55% in size
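Tau K18 P301L fragment (15 uM unlabeled plus 0.24 uM Alexa 594-labeled) in 100 mM sodium acetate pH 7 with compound, fibrillization induced by 20 uM heparin for 6 hr at 37 C. Thioflavin T (30 uM) added, fluorescence read after 1 hr (ex 450, em 510 nm).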
* = called active by the depositor; ? = inconclusive; . = no result given; ! = a repeat was not active; [ ] = dose if it differs, or a comment. Shown are actives, neighbours in structure and some others; about 2.3% of the full set was active somewhere. Unless noted, calls come from the whole dose curve; as a rule, active = well fitted curve in the direction sought with a large enough effect; inconclusive = small, poorly fitted or top-dose-only effect, or another doubt; inactive = no such curve, though single readings can be large; an effect the other way counts as inactive or inconclusive. % is set by controls: 0 for no effect and ±100 for the full control effect.

SMILES	Tau fibril FP	USP1 inh	Tau fluor cs	Coupling enz	Tau fibril ThT
Cc1nc(N=Nc2cc(S(=O)(=O)O)c3cc([N+](=O)[O-])cc(S(=O)(=O)O)c3c2)c(COP(=O)(O)O)c(C=O)c1O	20µM*	.	14µM*[quencher]	0	8.9µM*
C=C1CC2COC(=O)C2(Cc2ccc3ccccc3c2)C1 (configuration not stated)	.	.	.	0	.
Oc1ccc(N=Nc2ccccc2)cc1	.	-15%	.	0	.
Cc1ccc(/C=C(\C#N)C(=O)Nc2ccc(Br)cc2)o1	?	-4%	-2%	.	-8%
CN1CCc2nc(SCC(=O)Nc3ccc(F)cc3)c(C#N)cc2C1	-2%	.	?	-8	14µM*
O=S(=O)(Nc1ccc(-n2cccc2)cc1)c1ccc(Cl)c(Cl)c1	14µM*	-11%	?	-1	-9%
Cc1cccc2cc(C#N)c(NCCNS(=O)(=O)c3ccccc3)nc12	-3%	-10%	-19%	-4	-3%
COc1ccc(CNC(=O)c2cc(-c3cccc(Cl)c3)on2)cc1	-13%	-21%	-1%	.	-1%
NNc1nc2ccc(F)cc2s1	?	-18%	18µM*[quencher]	-8	25µM*
CNS(=O)(=O)c1cn(CC(=O)N2CCN(c3ccc(C)cc3C)CC2)cc1S(=O)(=O)NC	-1%	2%	-3%	.	9%
Cc1ccc2c(c1)N(C(=O)N1CCC(C(=O)NCc3cccs3)CC1)CC(C)O2 (configuration not stated)	-6%	-5%	3%	.	-2%
Cc1ccccc1OCc1nc2ccccc2c(=O)n1/N=C/c1c[nH]c2ccccc12	?	-11%	?	-5	9%
CCN(CC)S(=O)(=O)c1ccc(NC(=O)Nc2cccc(C(F)(F)F)c2)cc1	7.9µM*	-23%	?	-5	-4%
Cc1ccc(C)c(NS(=O)(=O)c2cc3c(cc2Cl)NC(=O)CO3)c1	2%	-3%	14µM*[quencher]	.	-17%
COc1ccccc1OCC(=O)Nc1ccc(N2CCCCC2)cc1	5%	?	-20%	3	-19%
CCN1/C(=C/C=C/C=C/C=C/c2sc3ccccc3[n+]2CC)Sc2ccccc21	.	?	.	-5	.
COc1ccc2noc3c2c1C(=O)c1ccccc1-3	.	4µM*	.	.	.
COc1cc2[nH]c(C(=O)NN)c(N)c2cc1OC	?	.	22µM*[quencher]	-8	16µM*
O=C(Cc1ccccn1)c1ccc(Cl)cc1	.	-23%	.	.	.
Cc1ccc(/C=C2\Sc3ccccc3C2=O)s1	2%	?	-15%	0	3.2µM*
CC(=O)Oc1oc(-c2ccccc2)nc1C=Nc1ccc(N(C)C)cc1	-13%	25µM*	?	1	14µM*
COc1cccc(-c2noc(-c3cc(C(C)C)[nH]n3)n2)c1OC	2%	-19%	-11%	.	-8%
COc1cc(OC)c(NC(=O)c2ccc3nc(C(C)C)oc3c2)cc1Cl	0%	-8%	-17%	.	-13%
Nc1ccc(O)cc1C(=O)OCC(=O)c1ccc(C2CCCCC2)cc1	-1%	-25%	13µM*[quencher]	-3	?
O=C(N/N=C/c1ccccc1)C(=O)N/N=C/c1ccccc1	.	-18%	.	0	.
SMILES	Tau fibril FP	USP1 inh	Tau fluor cs	Coupling enz	Tau fibril ThT
O=C1c2cccc3c(O)ccc(c23)C(=O)N1Cc1ccco1	-10%	28µM*	-25%	-9	?
COC(=O)c1c(SCC(=O)Nc2cccc(C(F)(F)F)c2)[nH]c2ccccc2c1=O	-8%	-10%	16µM*[quencher]	.	14µM*
c1ccc2c(-n3ccnc3)nc(-c3ccoc3)nc2c1	?	.	-21%	4	?
NC(=O)C1CCN(C(=S)c2ccc(-c3ccc(Br)cc3)o2)CC1	-8%	?	-11%	-33*	?
CS(=O)(=O)NC(=O)CCC/C=C\C[C@H]1C(=O)C[C@@H](O)[C@@H]1/C=C/[C@@H](O)COc1ccccc1	.	.	.	-2	.
COc1ccc(NC(=O)Cc2c(F)cccc2Cl)c(OC)c1	4%	-19%	-1%	-8	7%
COc1ccc(-c2nc(CSc3nnc(C)n4c3cc3sccc34)c(C)o2)cc1	?	-1%	11%	.	-7%
CN(C)CC(O)Cn1c2ccc(Br)cc2c2cc(Br)ccc21 (configuration not stated)	25µM*	.	?	.	16%
O=C1C=C(Nc2ccccc2O)c2ccccc2C1=O	-11%	18µM*	?	-60*	?
Cc1c(Cl)cccc1NC(=O)C(=O)NCCc1csc(-c2cccc(F)c2)n1	-8%	-21%	-15%	.	-9%
COc1cc(/C=C2/C(=O)NN(c3ccc(C)c(Cl)c3)C2=O)cc([N+](=O)[O-])c1O	.	?	.	2	.
CC(C)=NNc1nc(-c2ccc([N+](=O)[O-])cc2)cs1	10%	-12%	-29%	-1	8.9µM*
Cc1ccc(Cl)cc1NC(=O)Cn1c(=O)c(CNc2ccccc2)cc2cc3c(cc21)OCCO3	-2%	?	?	.	?
COc1ccc(N=N/C(=C\O)C(=O)c2cccs2)cc1	4%	-29%	?	-1	13µM*
Cn1ccc(C(=O)N/N=C/c2c[nH]c3ccccc23)n1	.	-21%	.	1	.
CC(C)c1ccc(C2C3CSCC=C3C(C#N)=C(N)C2(C#N)C#N)cc1 (configuration not stated)	-9%	.	-22%	-2	?
CC(=O)O[C@H]1CC(C)(C)C(=C=C/C(C)=C/C=C/C(C)=C/C=C/C=C(C)/C=C/C=C(\C)C(=O)C[C@@]23O[C@]2(C)C[C@@H](O)CC3(C)C)[C@](C)(O)C1	?	-27%	-10%	0	25µM*
CCC(C(=O)Nc1ccc(C(=O)OC)cc1)n1nc(-c2ccc(C)c(C)c2)ccc1=O (configuration not stated)	-13%	-18%	-17%	.	7%
